Experimental findings from ChEMBL document CHEMBL4513216, “Probing the Open Global Health Chemical Diversity Library for Multistage-Active Starting Points for Next-Generation Antimalarials” (ACS Infect Dis, 2020) are described below.

SMILES strings stand for the structures. Hit rate of the full screen: of about 68,000 compounds, about 2,700 (4%) showed an effect of 50% or more. The list comes from a sample in which strong results are over-represented; it also holds similar structures and randomly drawn compounds.

In the assay the test system is Plasmodium berghei. As to the kind of experiment: Screen against P. berghei liver stage (PbLuc), transformed with Luciferase, at 2uM. To be noted: tested at 2 uM. The assay is classed as functional, HepG2.
On to `O=C(Nc1ccc(-c2csnn2)cc1)N1CCC(N2CCCC2)C1` (configuration not stated), for which the INHIBITION amounted to -55.13%.

In the case of `Cc1nn(C)c(Cl)c1C1CCCN1C(=O)c1ccc(O)nc1` (configuration not stated), the INHIBITION was -36.73%.

`COCCNS(=O)(=O)c1ccc(Cl)c(C(=O)N(C)Cc2ccsc2)c1`: the INHIBITION was 13.76%.

Consider `Cc1ccc(CCNc2ncc(C)c(-c3ccnn3C)n2)s1`, for which the INHIBITION is -33.54%.

Consider `O=C(NCCN1CCOC1=O)c1cc(-c2ccccc2)on1`, for which the INHIBITION is given as 9.85%.

`O=C(O)CCC(=O)N1CCN(CC2CC2)c2ncccc2C1`: the INHIBITION is 18.6%.

Take `CCS(=O)(=O)N(C)CCCNC(=O)c1cc(Cl)cc2cccnc12`: the INHIBITION is 61.08%.

`Cc1csc(CN(C)C(=O)Nc2cc(F)cc(N3CCCC3)c2)n1`: the INHIBITION is listed as 0.12%.

Consider `CC(C)NC(=O)N1CCCC2(CCN(c3ccsc3)C2=O)C1` (configuration not stated), for which the INHIBITION worked out at 17.77%.

As to `Cc1cc(C(=O)N2CCc3c(ncn3CCc3ccccc3)C2)on1`, the INHIBITION is recorded as 50.59%.

Consider `CO[C@@H]1CCN(C(=O)Cc2ccc(F)cc2)[C@@H]1Cc1cccnc1`, for which the INHIBITION came out at -16.75%.

On to `CNc1cc(C2CCCN2C(=O)c2ccc3oc(=O)n(C)c3c2)ccn1` (configuration not stated), for which the INHIBITION is reported as 11.71%.

For `COc1cc(C(=O)NS(=O)(=O)c2cccc(C#N)c2)ccc1C`, the INHIBITION is on record as 23.92%.

Regarding `COc1cccc(C2c3c(n[nH]c3C)N=C3COC(=O)C32)c1O` (configuration not stated), the INHIBITION came out at 63.46%.

As for `CCCS(=O)(=O)N1CCC2(CCCN(Cc3cccc(F)c3F)C2=O)C1` (configuration not stated), the INHIBITION worked out at 50.59%.

With `CCc1cnc(CN2C(=O)CC3(CCSC3)C2=O)o1` (configuration not stated), the INHIBITION turned out to be 15.39%.

Turning to `COCCn1ccc(NC(=O)Nc2ccccn2)n1`, the INHIBITION amounted to -48.53%.

For the molecule `CCCC(=O)N1CCC(c2cc3cccnc3c(O)n2)CC1`, the INHIBITION is listed as 4.48%.

Turning to `CC(c1ccccc1)N(C)C(=O)CN1CCCc2cc(F)cc(F)c21` (configuration not stated), the INHIBITION stood at 27.52%.

Regarding `CS(=O)(=O)CCC(=O)Nc1cc(F)ccc1OCC1CCCO1` (configuration not stated), the INHIBITION is 6.31%.

As to `CCN(CC)Cc1ccccc1NCc1c(C)noc1C`, the INHIBITION is 71.91%.

On to `CN(Cc1ccc(O)cc1)C(=O)NC1CCCN(c2ncccn2)C1` (configuration not stated), for which the INHIBITION was found to be 36.95%.

As for `COc1ccc(CN2CCOC[C@H](Oc3cccnc3)C2)cc1`, the INHIBITION was determined as 27.04%.

Regarding `CCn1nc(C)c(CNC(=O)c2nnc3ccccc3n2)c1C`, the INHIBITION is on record as 70.37%.

On to `Cc1nnc(SCCNc2cc(C3CC3)ncn2)s1`, for which the INHIBITION was 12.17%.

Turning to `O=S1(=O)NC(C2CCN(Cc3ccccn3)CC2)Nc2ccccc21` (configuration not stated), the INHIBITION is reported as 30.31%.

As to `CC(Cn1cccn1)NCC(=O)NCCc1cccs1` (configuration not stated), the INHIBITION came to 66.99%.

With `Cc1ccc(C(=O)N2Cc3c(CN4CCCCC4)nn(C)c3C2)cc1C`, the INHIBITION is recorded as -15.95%.

For `Cc1nn(C)c(C)c1C1CCCN1Cc1nc(C)c2ccccc2n1` (configuration not stated), the INHIBITION came out at 5.1%.

In the case of `Cc1nc2c(C(=O)N[C@H]3C[C@H]4CN(C)CCN4C3)cccc2[nH]1`, the INHIBITION is given as -51.5%.

Take `COC(=O)c1cnc(/C=C/c2ccc(C(=O)O)cc2)s1`: the INHIBITION was 23.45%.

On to `CCOCCC(=O)Nc1ccnn1-c1ccc(Cl)cc1`, for which the INHIBITION is on record as -24.07%.

On to `O=C(c1ccc2cc[nH]c2c1)N1CCC(Nc2cccnn2)CC1`, for which the INHIBITION was -16.42%.

On to `COc1ccc2nnc(CCC(=O)Nc3nc4c(s3)CCCC4)n2n1`, for which the INHIBITION is 21.57%.

Take `CC(Cc1ccccc1F)NC(=O)CCC1=NC(=C2N=CN=N2)NO1` (configuration not stated): the INHIBITION is 24.12%.

With `Cc1csc(N2CCN(Cc3ccccn3)CC2C)n1` (configuration not stated), the INHIBITION is on record as -13.94%.

With `CCc1nnc(CN2CCOC(Cn3cc(C)cn3)C2)o1` (configuration not stated), the INHIBITION was -50.23%.

As for `COc1cccc(-c2n[nH]cc2C(=O)NC(C)c2n[nH]c(C)n2)c1` (configuration not stated), the INHIBITION is given as 64.2%.

With `Cc1cc(C2CCCN(Cc3cccnc3)C2)n[nH]1` (configuration not stated), the INHIBITION is 30.82%.

In the case of `Cc1ncc(CNC(=O)c2oc3ccccc3c2CN(C)C)s1`, the INHIBITION came to -21.47%.

As for `COc1ccc(F)c(CN2CCC(c3cc(O)nc(C)n3)C2)c1` (configuration not stated), the INHIBITION came to 25.87%.

Take `Cc1nc(CN(C)C2CCCN(c3cccnn3)C2)no1` (configuration not stated): the INHIBITION worked out at 51.21%.

Take `Cc1nc(N)sc1C(=O)N1CCCC(c2nccn2CCCN(C)C)C1` (configuration not stated): the INHIBITION is recorded as 29.02%.

Take `Cc1noc2nc(C3CCN(Cc4ccncc4)CC3)cc(C(F)F)c12`: the INHIBITION is 17.51%.

For the molecule `Cc1noc(C)c1CNC(=O)N(C)C1CCN(c2ccccc2)C1=O` (configuration not stated), the INHIBITION is given as -7.88%.

Take `Cc1cc(=O)n2ncnc2n1CC(O)COCc1ccccc1Cl` (configuration not stated): the INHIBITION is 19.59%.

In the case of `Fc1cccc(Cl)c1CN1CCC(c2n[nH]c3ncccc23)CC1`, the INHIBITION is on record as 53.65%.

Take `CNC(=O)C1(c2cnccn2)CCCN1C(=O)Cc1ccsc1` (configuration not stated): the INHIBITION is given as 36.82%.

As for `Cn1cccc1CN1CCC2(CCCN(C(=O)Cc3cccnc3)C2)C1` (configuration not stated), the INHIBITION was -4.92%.

Regarding `COc1cccc(CN(C)Cc2cccc(C#N)c2)c1OC`, the INHIBITION is reported as 3.3%.

With `O=S(=O)(NCCCn1cncn1)c1ccc2c(c1)CCC2`, the INHIBITION is given as 54.99%.

As for `CCCc1noc(C2CC(=O)N(Cc3ccccc3)C2)n1` (configuration not stated), the INHIBITION was 39.58%.

Turning to `Cc1c(Br)cccc1C(=O)NCC1CCNCC1`, the INHIBITION turned out to be 5%.

For `CCS(=O)(=O)N1CCc2cc(C(=O)N(C)C)c(NCC3CC3)nc2CC1`, the INHIBITION was 27.08%.

For the molecule `Cc1noc(C)c1CCC(=O)N1CCCC(n2ccnc2C)C1` (configuration not stated), the INHIBITION is recorded as 11.18%.

On to `Cc1cc(C(=O)N(C)Cc2cccs2)nc(N2CCOCC2)n1`, for which the INHIBITION is listed as -3.54%.

Consider `CC(C)c1cc(=O)[nH]c(-n2nc(C3CC3)cc2N)n1`, for which the INHIBITION is given as 16.98%.

Turning to `CN(C(=O)CCNC(=O)C1COc2ccccc21)c1ccccc1` (configuration not stated), the INHIBITION was -0.3%.

For the molecule `CC1(C)CN(C(=O)c2ncc(F)cc2F)CCC1(O)CN1CCOCC1` (configuration not stated), the INHIBITION was 31.97%.

In the case of `CCCN1CCC(Cc2noc(-c3cc4cccnc4nc3C)n2)CC1`, the INHIBITION is 38.91%.

For the molecule `Cc1cnc(N2CCC3(CC2)CN(c2ccsc2)C(=O)CO3)nc1`, the INHIBITION is reported as -38.48%.

On to `COc1cc(C(=O)N2CCCS2(=O)=O)ccc1OC(C)C`, for which the INHIBITION is reported as 21.12%.

Turning to `CCCS(=O)(=O)c1ccc(N2CCN(Cc3ccccc3)CC2)nn1`, the INHIBITION was 27.54%.

With `CCO[C@H]1CO[C@@]2(CCCN(S(=O)(=O)c3cccnc3)C2)C1`, the INHIBITION turned out to be 50.35%.

`CC1CCc2nc(O)c(C(=O)NCCCN3CCN(C)CC3)cc2C1` (configuration not stated): the INHIBITION came to 68.39%.

In the case of `COCCN1C[C@@H]2CC[C@H]1CN(CC(=O)Nc1ccn(C)n1)C2`, the INHIBITION is 5.28%.

Take `CNC(=O)CN1CCOCC2(C1)CN(C(=O)CC(C)C)CCO2` (configuration not stated): the INHIBITION is recorded as -1.18%.
